Measurements: PubChem BioAssay AID594 (National Center for Advancing Translational Sciences (NCATS), 2007)
About 30 (0.05%) of roughly 59,000 compounds were called active. No stated cut-off is given here; in the data, active means max dye-equivalent concentration above about 11 nM; inconclusive means between about 1.1 nM and that limit; inactive means weaker than that. The sample as a whole holds a higher share of actives than the screen did.

Test: qHTS Assay for Spectroscopic Profiling in Rhodamine Spectral Region
Conditions: Rhodamine-region fluorescence, 547/598 nm, Tris buffer; stronger effect = higher value
Excerpt: NIH Molecular Libraries Screening Centers Network [MLSCN] NIH Chemical Genomics Center [NCGC] […] Occasionally, the artifactual effect may originate from the compound#s own spectral or other biophysical properties which generally tend to track its assay concentration. Pre-screening/profiling the library with respect to the compounds# spectral properties should help one exclude false positives early on. While the most informative fluorescent profiling data set is obtained by performing a full excitation and emission scan of each well by using a monochromator-based plate reader, such an approach is practical only on a very limited scale as scanning each well requires long time. An alternative approach, applied here, is to perform plate reader scans using selected excitation and emission wavelength pairs to generate a multidimensional relational database that correlates compound concentration and the respective relative fluorescence intensity at a given wavelength set. A standard curve of rhodamine present on each plate as six-point concentration series, was used to compute a normalized fluorescence response, termed dye-equivalent concentration, for each compound at each concentration.
NCGC Assay Protocol Summary: Buffer: 100 mM Tris buffer, pH 8.0 Dye standard plate: The wells in columns 1 through 4 of a Kalypsys polypropylene 1536-well compound plate were filled with standard solutions of fluorophore corresponding to the spectral region of interest. Solutions of rhodamine were placed in the following wells: E1, F1: 3 mM, E2, F2: 300 uM, E3, F3: 30 uM, E4, F4: zero (DMSO), G1, H1: 3 uM, G2, H2: […], G3, H3: 300 nM, G4, H4: zero (DMSO). Assay Steps: Six uL of buffer were dispensed to 1536-well Greiner black plates. Compounds and dye standards (23 nL) were transferred via Kalypsys PinTool. The plates were incubated for 15 min at room temperature, and then read on ViewLux (Perkin-Elmer) High-throughput CCD imager using 547 nm and 598 nm excitation and emission filter set. Keywords: NIH Roadmap, MLSCN, MLI, MLSMR, qHTS, NCGC, Rhodamine , Fluorescent Profiling.

Max dye-equivalent concentration, active:
O=C(O)c1c(Br)c(Br)c(Br)c(Br)c1C1c2ccc(O)cc2Oc2cc(O)ccc21 11 nM

Max dye-equivalent concentration, inactive:
O=C(C1CCC(C(=O)N2CCCC2)CC1)N1CCCC1 (stereo unspecified)
Cc1ccc2nc(NCCCNC(=O)c3cnccn3)c(C#N)cc2c1
O=C(OCC(O)C(O)COC(=O)c1ccccc1)c1ccccc1 (stereo unspecified)
COc1cc(Cl)c(C)cc1NC(=O)CSc1nnc(-c2cccnc2)n1Cc1ccco1
CCC(=O)Nc1sc(C(=O)N2CCCCC2)c(C)c1C#N
CC(C)C(c1nnnn1CCc1ccccc1)N1CCN(C(=O)c2ccco2)CC1 (stereo unspecified)
O=C(Nc1nc2cc3c(cc2s1)OCCO3)c1cccc(S(=O)(=O)N2CCOCC2)c1
CC1Cc2ccccc2N1C(=O)CSc1nc2ccccc2o1 (stereo unspecified)
O=c1[nH]c(-c2cccs2)nc2ccccc12
COC(=O)NC1(C(F)(F)F)NC(=O)N(C2CCCCC2)C1=O (stereo unspecified)
COc1ccc2[nH]c3cc4c(=O)c5cc(OC)ccc5[nH]c4cc3c(=O)c2c1
CN1CCN(c2ncc3nc(-c4ccc(Cl)cc4)c(=O)n(-c4ccccc4)c3n2)CC1
Cn1c(=S)c2[nH]c(SCCCc3ccccc3)nc2n(C)c1=O
CCOC(=O)C1=C(CNC2CCCCC2)NC(=O)NC1c1cc(C)ccc1C (stereo unspecified)
COc1ccc(CNC(=O)c2c(C)cc(=O)oc2C)cc1OC
CN(C)CCCNc1c2c(c(C#N)c3nc4ccccc4n13)CCC2
C[C@H](NC(=O)OC(C)(C)C)c1nnc(SCC(=O)Nc2ccc(Br)cc2)o1
Cc1cc(=O)cc(C)[nH]1
NC(=O)CSc1oc(-c2cccs2)nc1S(=O)(=O)c1ccccc1
O=C(CN1CCN(c2ccccn2)CC1)NCc1cccs1
COc1ccc(CC(=O)Nc2nc3n(n2)C(c2ccccc2)CC(=O)N3)cc1OC (stereo unspecified)
O=C(CN1CCN(S(=O)(=O)/C=C/c2ccccc2)CC1)NC(=O)NCc1ccco1
Cc1ccc(/C(=C/CN2CCCC2)c2ccccn2)cc1
CC(C)(O)C#Cc1ccc(C(=O)N2CCC(C(N)=O)(N3CCCCC3)CC2)cc1
Cc1cc(Cl)ccc1OCC(=O)Oc1c(Cl)c(Cl)c(Cl)c(Cl)c1Cl
CC1(C)CC(O)C(CCC(O)c2ccccc2)C(C)(C)N1 (stereo unspecified)
CN(c1ccc(C(=O)N2CCc3ccccc3C2)cc1)S(C)(=O)=O
O=C(O)c1cscn1
Cc1ccc(CN2C(=O)CCC2C(=O)NCCCN2CCCCC2C)cc1 (stereo unspecified)
COc1ccc(CC(=O)n2nc(-c3cccnc3)nc2N)cc1
C[C@]1(O)CC[C@H]2[C@H]3CC=C4N5CCN=C5CC[C@@]4(C)[C@H]3CC[C@@]21C
COCCn1c(=O)c(CCc2ccccc2)nc2cnc(N3CCNCC3)nc21
Cc1ccc(-n2nc3c(c2NC(=O)c2ccc4c(c2)OCO4)CSC3)c(C)c1
COCCn1c(=O)c(C)nc2cnc(N(C)C)nc21
CC(C)OC(=O)C(C#N)c1nc2ccccc2nc1N1CCN(Cc2ccccc2)CC1 (stereo unspecified)
CCOc1ccc(NCCC(=O)c2ccc3c(c2)OCO3)cc1
COc1ccc(C)cc1NC(=O)CSc1nc(SC)ns1
CC1CCCN(C(=O)Cn2c(=O)oc3ccccc32)C1 (stereo unspecified)
COc1ccc(-c2cc3ccc(OCc4nn[nH]n4)cc3oc2=O)cc1
CCOC(=O)c1sc(=S)n2c1[nH]c(=O)c1ccc(C(=O)OC)cc12
CCN(CC)c1ccc(C(=O)OCC(=O)c2ccco2)cc1
COc1ccc2oc(=O)c(C(=O)N3CCN(c4ccccc4F)CC3)cc2c1
Cc1ccc(C(=O)Nc2ccccc2C(=O)NC2CCCCC2)cc1S(=O)(=O)N1CCOCC1
O=C(c1cc(C(F)(F)F)cc(C(F)(F)F)c1)N1CCC2(CCCN(c3ccccn3)C2)CC1
CCCC1CC(C)(C(=O)Cn2[nH]c(=O)ccc2=O)OC1=O (stereo unspecified)
FC(F)(F)c1ccccc1-c1cc(NCc2ccccc2)ncn1
CC(C)NC(=O)N1CC[C@@]2(CCCN(C(=O)c3cccc(F)c3)C2)C1
CCOc1ccc2c(c1)cc(CN(C(=O)CC)C1CCCCC1)c1nnnn12
COc1ccc2c(c1)CCc1c(C(=O)N3CCc4ccccc4C3)noc1-2
Cc1ccccc1NC(=O)c1cc(S(=O)(=O)N2CCOCC2)cs1
COc1ccc(C(CNC(=O)c2cccnc2SC)N2CCOCC2)cc1 (stereo unspecified)
CCc1ccccc1NC(=O)CSc1nnc([C@@H](NC(=O)OC(C)(C)C)C(C)CC)o1 (stereo partly specified)
Cc1nc2nc(CSc3nc4ccccc4s3)cc(=O)n2[nH]1
COC(=O)CN(c1cccc(C(C)=O)c1)S(C)(=O)=O
CC1(C)Cc2c(C#N)c(SCc3nc4ccccc4[nH]3)nc(N3CCOCC3)c2CO1
OCc1n[nH]c(CO)n1
O=C(O)[C@@H](O)Cc1ccccn1
CCNc1ncc2ncc(=O)n(Cc3cccc(OC)c3)c2n1
CCOCCN(C=O)c1cccc(OC)c1
CCOC(=O)C1CCCN(Cc2nc(N)nc(Nc3ccc(C)cc3)n2)C1 (stereo unspecified)
CCC(c1nnnn1Cc1ccccc1)N(Cc1cc2cc(OC)ccc2[nH]c1=O)CC1CCCO1 (stereo unspecified)
CS(=O)(=O)N1CCC2(CC1)CN(c1ccncc1)C2
Cc1ccc2nc(CC(=O)c3ccc4ccccc4c3)c(=O)[nH]c2c1
O=C(Nc1ccccc1)Nc1ccccc1C(=O)NCc1ccco1
CCOC(=O)CSc1nncc2ccc(OC)c(OC)c12
C[C@H](CCC(=O)O)[C@H]1CC[C@@H]2[C@H]3CC[C@H]4C[C@H](O)CC[C@@]4(C)[C@@H]3CC[C@@]21C
O=C(CCn1c(=O)oc2ccccc21)Nc1ccon1
Cc1cccc(OCc2nnc(SCc3nc4cc(C(F)(F)F)ccc4c(=O)[nH]3)o2)c1
CC1=NCCN1S(=O)(=O)c1ccc(Br)c(C)c1
Cc1cccc(N2CCN(C(=O)C3CCN(S(=O)(=O)c4cnc[nH]4)CC3)CC2)c1C
S=c1[nH]nc(SCc2ccccc2Cl)c2[nH]cnc12
O=S(=O)(NCc1cccnc1)c1ccc(Br)s1
CCc1ccccc1NC(=O)CSc1nnc([C@@H](NC(=O)OC(C)(C)C)C(C)C)o1
Cc1ccsc1C(C(=O)NC1CCCCC1)N(C(=O)Cc1cccs1)C1CC1 (stereo unspecified)
CCCCSc1nnc(-c2ccc(NC(=O)CC)cc2)n1C
CC(C)C(=O)N1CCN(CCN=CC2=C(O)CC(c3ccco3)CC2=O)CC1 (stereo unspecified)
CC1CCCC(NC(=O)CN2CCN(Cc3ccc(Cl)cc3)C2=O)C1C (stereo unspecified)
CCOC(=O)CSc1nc2c(sc(=S)n2CCc2ccccc2)c(=O)n1Cc1ccco1
COc1ccc(CCNC(=O)CN2CCC(n3nnc4cc(F)ccc43)CC2)cc1OC
CC(=O)c1c(C)c[nH]c1C
COc1ccc(Cl)cc1S(=O)(=O)Nc1cccc(C(=O)O)c1
Cc1ccc2c(c1)c1ncn(CCC3=CCCCC3)c(=O)c1n2C
CCOP1(=O)C=C(C(C)(C)C)OC1c1ccc(F)cc1 (stereo unspecified)
Cn1c(=O)cc(OCCCC(=O)N2CCN(Cc3ccc4c(c3)OCO4)CC2)c2ccccc21
COc1ccc(S(=O)(=O)N2CCCC(C(=O)Nc3ccc(NC(=O)c4ccccn4)cc3)C2)cc1 (stereo unspecified)
Cc1oc(-c2cccc(Cl)c2)[n+]([O-])c1C
O=C(CSc1nnc(-c2ccccc2)o1)N1CCOCC1
CNC(=O)c1cc2c(ccc3ccccc32)oc1=N
Clc1ccc(Nc2nc(-c3cccs3)cs2)nc1
COc1ccc(C2C(C(=O)N3CCN(c4ccc(OC)cc4)CC3)c3ccccc3C(=O)N2C)cc1 (stereo unspecified)
CCN(CC)CCNC(=O)C1c2ccccc2C(=O)N(C)C1c1cn(C)c2ccccc12 (stereo unspecified)
O=S(=O)(c1ccc(Sc2nnc3ccccn23)nc1)N1CCOCC1
CCn1c(-c2cc(OC)ccc2OC)csc1=Nc1c(C)n(C)n(-c2ccccc2)c1=O
COc1ccc(S(=O)(=O)NC2(C(F)(F)F)N=C3SCCN3C2=O)cc1 (stereo unspecified)
O=c1c(-c2ccc(F)cc2)nc2cnc(N3CCOCC3)nc2n1-c1ccccc1
Cc1cc(N2CCCC2=O)cc(C)c1S(N)(=O)=O
O=C(Nc1c(-c2ccccc2)nc2c(Br)cc(Br)cn12)c1ccco1
CC(=O)c1cccc(NC(=O)N2CCCC2C(=O)NCCC(C)C)c1 (stereo unspecified)
Oc1ccc(Cn2cc[nH]c2=S)cc1
O=C(CSc1nc2cc3c(cc2c(=O)n1CCC1=CCCCC1)OCO3)NCc1ccco1
COCCNC(=O)CSc1nc2c(n1-c1ccccc1)CCCC2
COc1ccccc1C(=O)N1CCNC(=O)C1CC(=O)Nc1ccc(Cl)cc1 (stereo unspecified)
CN(CC(=O)NC1CCCCC1)S(=O)(=O)c1ccc(Br)s1
O=C(COc1ccc(F)cc1)N(CC1=CCS(=O)(=O)C1)c1ccccc1
C=C(Br)CN1CCN(CC(=C)Br)CC1
O=C(Nc1ccc(NC(=O)c2cccs2)cn1)c1ccco1
O=C(COC(=O)c1ccc2c(c1)OCCO2)NCc1ccccc1
Cn1c(=O)c2c(ncn2CC(=O)N2CCN(c3ccccc3)CC2)n(C)c1=O
Cc1ccc(CC2CC(=O)N(c3ccc4c(c3)OCCO4)C2=O)cc1 (stereo unspecified)
CCO/C([O-])=N/c1c[n+](N2CCOCC2)no1
